PubChem BioAssay AID1159580 (chemical genetic matrix, 2015)
Several values for one entry are separate records, joined by “and”; a condition that tells them apart may be missing. Equal values may be shown once. In all, about 5,500 compounds went through this assay and about 2,000 (36%) were called active. Roughly 18% stayed inconclusive and do not appear here. Rule as the data show it: active = normalized growth mostly below about 0.91 (no sharp cut-off); inconclusive = no clear call, values can overlap the other calls; inactive = mostly above about 0.92. This is one part of the list.

Assay: chemical genetic growth profiling, strain panel (AID 1159580);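 also: tested at 20 µM; growth read once vehicle control cultures reached saturation at 30 °C; 1 = growth at the plate median or of vehicle wells; lower values mean less growth of the strain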
Settings: S. cerevisiae deletion strains, growth OD

Measured: normalized growth

COc1ccc2c(c1)OC[C@@H](Cc1ccc(OC)c(OC)c1)[C@H]2O
active: locus YDR137W, strain rgp1, stronger effect = lower value 0.806
inactive: locus YAL013W, strain DEP1, stronger effect = lower value 0.986 | locus YAL021C, strain ccr4, stronger effect = lower value 0.993 | locus YAL026C, strain drs2, stronger effect = lower value 1.02 | locus YAL030W, strain snc1, stronger effect = lower value 1.01 | locus YBL061C, strain skt5, stronger effect = lower value 1 | locus YBR009C, strain hhf1, stronger effect = lower value 0.993 | locus YBR021W, strain FUR4, stronger effect = lower value 1.06 | locus YBR023C, strain chs3, stronger effect = lower value 0.999 | locus YBR171W, strain sec66, stronger effect = lower value 1.01 | locus YBR229C, strain ROT2, stronger effect = lower value 1 | locus YBR231C, strain swc5, stronger effect = lower value 1.01 | locus YBR279W, strain paf1, stronger effect = lower value 1.02 | locus YCL011C, strain gbp2, stronger effect = lower value 1.01 | locus YCL016C, strain dcc1, stronger effect = lower value 1 | locus YCL029C, strain bik1, stronger effect = lower value 0.953 | locus YCL061C, strain MRC1, stronger effect = lower value 0.98 | locus YCL069W, strain vba3, stronger effect = lower value 1.01 | locus YCR088W, strain abp1, stronger effect = lower value 0.999 | locus YDL005C, strain med2, stronger effect = lower value 0.999 | locus YDL035C, strain GPR1, stronger effect = lower value 0.984 | locus YDL040C, strain nat1, stronger effect = lower value 0.991 | locus YDL074C, strain BRE1, stronger effect = lower value 0.995 | locus YDL101C, strain DUN1, stronger effect = lower value 1 | locus YDL134C, strain PPH21, stronger effect = lower value 1.06 | locus YDL185W, strain tfp1, stronger effect = lower value 0.943 | locus YDL192W, strain arf1, stronger effect = lower value 0.967 | locus YDR001C, strain nth1, stronger effect = lower value 1 | locus YDR069C, strain doa4, stronger effect = lower value 0.992 | locus YDR101C, strain arx1, stronger effect = lower value 0.981 | locus YDR159W, strain sac3, stronger effect = lower value 0.939 | locus YDR162C, strain NBP2, stronger effect = lower value 1.01 | locus YDR195W, strain ref2 1 | locus YDR297W, strain sur2, stronger effect = lower value 1 | locus YDR318W, strain mcm21, stronger effect = lower value 0.981 | locus YDR334W, strain swr1, stronger effect = lower value 1.02 | locus YDR335W, strain msn5, stronger effect = lower value 1.01 | locus YDR388W, stronger effect = lower value 0.969 | locus YDR392W, strain spt3, stronger effect = lower value 0.929 | locus YDR502C, strain sam2, stronger effect = lower value 0.983 | locus YEL003W, strain gim4, stronger effect = lower value 1.01 | locus YEL037C, strain rad23, stronger effect = lower value 1.01 | locus YEL061C, strain CIN8 (second series), stronger effect = lower value 1.01 | locus YEL061C, strain CIN8, stronger effect = lower value 0.99 | locus YER015W, strain faa2, stronger effect = lower value 1.01 | locus YER016W, strain bim1, stronger effect = lower value 1.01 | locus YER110C, stronger effect = lower value 0.978 | locus YER111C, strain swi4, stronger effect = lower value 1 | locus YER155C, strain BEM2 (second series), stronger effect = lower value 1.01 | locus YER155C, strain BEM2, stronger effect = lower value 0.984 | locus YER167W, strain BCK2, stronger effect = lower value 0.957 | locus YFR010W, strain ubp6, stronger effect = lower value 1.01 | locus YGL078C, strain dbp3, stronger effect = lower value 0.977 | locus YGL086W, strain mad1, stronger effect = lower value 0.989 | locus YGL167C, strain pmr1, stronger effect = lower value 1.01 | locus YGL173C, strain kem1, stronger effect = lower value 1.02 | locus YGL227W, strain vid30, stronger effect = lower value 0.999 | locus YGL240W, strain doc1, stronger effect = lower value 1.01 | locus YGL248W, strain PDE1, stronger effect = lower value 1.03 | locus YGL253W, strain hxk2, stronger effect = lower value 1 | locus YGR135W, strain pre9, stronger effect = lower value 0.99 | locus YGR252W, strain gcn5, stronger effect = lower value 1.01 | locus YHR013C, strain ard1, stronger effect = lower value 1.01 | locus YHR027C, strain rpn1, stronger effect = lower value 0.999 | locus YHR030C, strain SLT2, stronger effect = lower value 0.987 and 0.938 | locus YHR079C, strain IRE1 (second series), stronger effect = lower value 0.979 | locus YHR079C, strain IRE1, stronger effect = lower value 0.956 | locus YHR094C, strain hxt1, stronger effect = lower value 0.978 | locus YHR129C, strain ARP1, stronger effect = lower value 0.994 | locus YHR142W, strain chs7, stronger effect = lower value 0.975 | locus YHR200W, strain rpn10, stronger effect = lower value 0.966 | locus YIL066C, strain RNR3, stronger effect = lower value 1.01 | locus YIL073C, strain SPO22, stronger effect = lower value 0.919 | locus YIR030C, strain dcg1, stronger effect = lower value 0.955 | locus YJL092W, strain hpr5, stronger effect = lower value 1.01 | locus YJL095W, strain BCK1 (second series), stronger effect = lower value 1.01 | locus YJL095W, strain BCK1, stronger effect = lower value 1.04 and 0.939 | locus YJL115W, strain asf1, stronger effect = lower value 1.01 | locus YJL129C, strain trk1, stronger effect = lower value 0.956 | locus YJL134W, strain LCB3, stronger effect = lower value 0.991 | locus YJL154C, strain vps35, stronger effect = lower value 1.01 | locus YJL164C, strain tpk1, stronger effect = lower value 0.993 | locus YJL166W, strain qcr8, stronger effect = lower value 1.01 | locus YJL168C, strain set2, stronger effect = lower value 0.997 | locus YJL187C, strain SWE1 (second series), stronger effect = lower value 1.01 | locus YJL187C, strain SWE1, stronger effect = lower value 1 | locus YJR043C, strain POL32, stronger effect = lower value 1.01
